# PubChem BioAssay AID720690 (Broad Institute, 2013)
# Entries with a potency or affinity are not part of this list. Unmarked numbers belong to inactive results.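 The calls were made as follows: active = every repeat run showing a signal drop whose fitted half-maximal concentration is at most twice the top tested concentration; inconclusive = repeat runs disagree, or flat partial drop, or poor fit; inactive = the rest.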
# Assay: general mammalian cell viability loss – activator set, cherry-pick, cytotoxicity control for miR-122 modulator project, dose response (AID 720690);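 also: 0% = neutral control wells and -100% = MG132 cytotoxic control wells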
# Details: HEK293T viability, CellTiter-Glo luminescence, 48 h; series mostly up to 26 µM; activity change, negative = cytotoxicity: at the top concentration
row,SMILES,"activity change, negative = cytotoxicity"
1,COCC(=O)N(C[C@H]1[C@H](c2ccccc2)[C@H](CO)N1C(=O)NC(C)C)C(C)C,-14.9% [at 23.5 µM]
2,O=C(CN1CCN(c2nc(-c3ccccc3)cs2)CC1)Nc1ccc2c(c1)OCO2,-17.8%
3,COCC(=O)Nc1ccc2c(c1)C(=O)N(C)[C@@H]1CC[C@@H](CC(=O)NC3Cc4ccccc4C3)O[C@@H]1CO2,3.1% [at 23.5 µM]
4,CC(C)C(=O)Nc1ccc2c(c1)C(=O)N(C)[C@@H]1CC[C@H](CC(=O)NCC3CC3)O[C@H]1CO2,9.2% [at 23.5 µM]
